These results are taken from PubChem BioAssay (Tox21).

Each structure is given as a SMILES string. Inconclusive results are not listed. Calls of active or inactive are those of the source. Calls follow the shape of the dose curve; as a rule, active = well fitted activation curve with a large enough effect in the repeat runs; inconclusive = weak or mixed curves; inactive = no such curve, though single readings can be large or run the other way.
% is scaled to controls: 0 for no effect and ±100 for the full control effect; potency is read from the fitted curve at half-maximal effect.

Sequence of Nuclear receptor subfamily 1 group I member 3 (Homo sapiens) (Q14994 whole entry, looked up): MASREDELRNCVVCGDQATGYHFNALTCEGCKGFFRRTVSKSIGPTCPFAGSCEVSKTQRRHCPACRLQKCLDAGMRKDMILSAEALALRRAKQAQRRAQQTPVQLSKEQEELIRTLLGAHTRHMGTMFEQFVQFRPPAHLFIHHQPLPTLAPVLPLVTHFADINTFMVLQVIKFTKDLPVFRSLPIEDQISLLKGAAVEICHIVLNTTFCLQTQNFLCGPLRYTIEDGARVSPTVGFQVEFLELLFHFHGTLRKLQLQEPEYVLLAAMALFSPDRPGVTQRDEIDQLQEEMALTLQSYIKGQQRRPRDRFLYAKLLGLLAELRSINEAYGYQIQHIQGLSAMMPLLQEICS

This assay deals with Nuclear receptor subfamily 1 group I member 3 (Homo sapiens) (UniProt Q14994). Nature of the assay: qHTS assay to identify small molecule agonists of the constitutive androstane receptor (CAR) signaling pathway (AID 1224839). Also: nearly all actives have a fitted effect of over 15% in size.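 As to activation: HepG2 cells stably carrying human CAR and a CYP2B6 luciferase reporter.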 Particulars: HepG2 hCAR CYP2B6-luciferase, agonist mode, 24 h; series mostly up to 92.4 µM; activation: at the top concentration. From the text:
National Center for Advancing Translational Sciences [NCATS] NIH Chemical Genomics Center [NCGC] U.S. Environmental Protection Agency [EPA] National Institutes of Environmental Health Sciences [NIEHS] National Toxicology Program [NTP] Assay overview: The constitutive androstane receptor (CAR) is a nuclear receptor which regulates multiple drug metabolizing enzymes (DMEs) and transporters. Activating CAR will generally increase the transcription and subsequent translation of CYP2B6 and CYP3A4. These two DMEs represent about 50% of the drug metabolizing potential in the body. […] Recently, there have also been studies performed indicating CARs role in energy metabolism and cancer therapy. Therefore, inducing CARs activity could have a potential effect on diabetes and cancer. Identifying environmental toxins and compounds which modulate CAR, through the use of the Tox21 10K compound collection, will be an important step in determining the toxicity and potential therapeutic effects these factors will have on the human body.
Assay Protocol Summary: A double-stable (hCAR and CYP2B6-2.2kb) transfected cell line, derived from human hepatoma (HepG2) cells, was utilized for the duration of the quantitative high-throughput screens. The HepG2-CYP2B6-hCAR cells suspended in DMEM culture medium supplemented with 10% FBS, 5 ug/mL blasticidin, 0.5 mg/mL geneticin, 100 U/mL penicillin and 100 ug/mL streptomycin were dispensed at 2500 cells/4 uL/well in 1536-well white solid bottom plates using a Multidrop Combi. After the assay plates were incubated at 37 C/5% CO2 for 4 hrs, 23 nL of compounds at 15 concentrations (from 5-48 columns) or positive control (from 1 to 4 columns) were transferred to the assay plates using a Pintool station. One uL of PK11195, was added using a Flying Reagent Dispenser to generate a final concentration of 0.75 uM PK11195 inside each well. After a 24 hr incubation period at 37 C/5% CO2, four uL of ONE-Glo reagent was added into the assay plates using a Flying Reagent Dispenser. After a 30 min incubation period at room temperature, the luminescence intensity in the assay plates was measured using a ViewLux plate reader.
As for `CC(C)C1OCCN1CCOC(=O)NCCCCCCNC(=O)OCCN1CCOC1C(C)C` (stereo not given), the “activation” value is -1.35% (inactive). On the same count and under the same terms, as for `O=C(Cl)c1ccccc1[N+](=O)[O-]`, the figure is -0.0046% (inactive); as for `CC(C)NC(=O)c1ccc(C=O)cc1`, 5.85% [at 42.5 µM] (inactive); as for `CCCCC1CCC(O)CC1` (stereo not given), -1.31% (inactive). The same measure, in the same setting: as for `O=NN(CCCl)C(=O)NC1CCCCC1`, the figure is -0.0836% [at 42.5 µM] (inactive); as for `CCCCOC(=O)[C@H](C)O`, -0.539% (inactive); as for `CC(C)NCC(O)c1ccc2ccccc2c1` (stereo not given), 2% [at 42.5 µM] (inactive). On to `CC(C)OC(=O)CCC(=O)OC(C)C`, for which the “activation” value was -3.66% (inactive). Still for that read-out and setting: as for `COC(=O)c1ccccc1C(=O)O`, the figure is 1.92% (inactive).

Take `C/C(CC(C)C)=N\O`: the “activation” value is -1.29% (inactive). Same read-out and setting: as for `Cc1cc(-c2ccccc2)nnc1NCCN1CCOCC1`, the figure is 2.77% [at 42.5 µM] (inactive); as for `O=C1CCCCO1`, -3.35% (inactive). Regarding `c1ccc2cnccc2c1`, the “activation” value is 1.05% (inactive). Still for that read-out and setting: under `Cc1c(N)cccc1Cl` stands 0.494% (inactive); under `CCN(CC)CCN`, -0.0343% [at 42.5 µM] (inactive). Same read-out and setting: under `CCCCCC(C)O` (stereo not given) stands 3.02% (inactive); under `COc1cc2c(cc1OC)C(=O)C(CC1CCN(Cc3ccccc3)CC1)C2` (stereo not given), -4.72% [at 42.5 µM] (inactive); under `C=CCCCCCCCC`, -0.752% (inactive). Still for that read-out and setting: as for `CN1CCOC(c2ccccc2)c2ccccc2C1` (stereo not given), the figure is 3.19% [at 42.5 µM] (inactive); as for `CCOCCOCC`, -1.24% (inactive). As to `CNCCS(=O)(=O)O`, the “activation” value is -0.789% (inactive).

Take `Cc1c(NC(=O)c2cccnc2)c(=O)n(-c2ccccc2)n1C`: the “activation” value was 1.67% [at 42.5 µM] (inactive). Still for that read-out and setting: as for `CC/C(C)=N\O[Si](C)(O/N=C(\C)CC)O/N=C(\C)CC`, the figure is 9.94% (inactive); as for `CN(C)CCOC(=O)C(c1ccccc1)C1(O)CCCC1` (stereo not given), 1.51% [at 42.5 µM] (inactive); as for `C=C(C)[C@@H]1CC=C(C)CC1`, -0.154% (inactive). Same read-out and setting: under `CCN1CCCC1CN` (stereo not given) stands -1.68% [at 42.5 µM] (inactive).

For the compound `CCOc1ccccc1OCC1CNCCO1` (stereo not given), the “activation” value was 5.7% [at 42.5 µM] (inactive). Turning to `Cc1ccccc1C(N)=O`, the “activation” value is 0.0179% (inactive). Turning to `Cc1ccc2c(c1)C(=O)c1ccccc1C2=O`, the Potency was 27.2 µM (active). For `N[C@@H](CSCCCO)C(=O)O`, the activation is 0.0803% [at 19 µM] (inactive).

Take `CO[C@@]1(NC(=O)Cc2cccs2)C(=O)N2C(C(=O)O)=C(COC(N)=O)CS[C@@H]21`: the “activation” value was 1.3% [at 42.5 µM] (inactive). Consider `N#CCC(=O)NN`, for which the “activation” value is 0.143% [at 42.5 µM] (inactive).

As for `Cc1ccc(N)cc1S(=O)(=O)O`, the “activation” value was 5.95% (inactive).

In the case of `N#Cc1ccccc1O`, the “activation” value is 0.0202% (inactive). Consider `CCCC(=O)OCCC(C)CCC=C(C)C` (stereo not given), for which the “activation” value is 0.445% (inactive). On to `CCOC(=O)CC1(C)OCC(C)O1` (stereo not given), for which the “activation” value was -0.265% (inactive). Same read-out and setting: as for `CC1=C(O)C(=O)C(C)O1` (stereo not given), the figure is -2.08% (inactive); as for `CCCCCCCCCOC(=O)c1ccccc1C(=O)OCCCCCCCCC`, -0.0788% (inactive); as for `O=[N+]([O-])c1c(Cl)cc(Cl)cc1Cl`, -0.178% (inactive). With `CCc1occc(=O)c1O`, the “activation” value is 0.13% (inactive).
